# DAX1 inh-1: inhibits human nuclear receptor DAX1; HEK293 Gal4-DAX1 luciferase reporter, luminescence; inhibition, % at 6.75 µM; actives 0.99% (n = 340,000);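 active means inhibition above the mean over all tested compounds plus 3 SD, cut at about 4.2% in these data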;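 further: 0% = DAX1-transfected cells with DMSO and 100% = empty-vector control cells with DMSO; inhibition shows as a rise in luminescence from relieved DAX1 repression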
# Target sequence (P51843 207-470 limits assumed): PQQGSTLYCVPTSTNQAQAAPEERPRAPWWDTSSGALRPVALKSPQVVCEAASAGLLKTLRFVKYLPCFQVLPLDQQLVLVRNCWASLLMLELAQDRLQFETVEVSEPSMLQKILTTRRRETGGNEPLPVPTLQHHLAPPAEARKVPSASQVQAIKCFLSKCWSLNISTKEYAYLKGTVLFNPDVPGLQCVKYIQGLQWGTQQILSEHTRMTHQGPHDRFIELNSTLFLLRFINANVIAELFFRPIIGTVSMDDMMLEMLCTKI
# hgDAF-12 ag: hgDAF-12 agonism, primary luciferase screen; HEK293 GAL4-hgDAF12 UAS-luciferase reporter, agonist luminescence; normalized to butyrate control; activation, % at 6.8 µM; actives 1.8% (n = 370,000);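 active means activation above a cutoff set at the mean of all screened compounds plus 3 SD, cut at about 10% in these data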;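 further: 0% = DMSO wells and 100% = sodium butyrate wells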
# DAX1 inh-2: DAX1 (NR0B1) inhibition, primary screen; inhibition, % at 6.8 µM; AID 652010; actives 1.1% (n = 370,000); HEK293T StAR-luciferase reporter, SF-1/DAX-1 repression relief;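 active means inhibition above the mean over all tested compounds plus 3 SD, cut at about 3.6% in these data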;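 further: 0% = DAX-1 cells with DMSO and 100% = cells lacking DAX-1 with DMSO; higher inhibition means more luminescence from relief of DAX-1 repression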
# ssDAF12 agonist: S. stercoralis DAF-12 activation, primary screen | HEK293 ssDAF-12/GRIP1 lit1-tk-luc reporter, luminescence; % of 3 µM dafachronic acid response | activation, % at 6.8 µM | actives 1% (n = 370,000) | AID 652126;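 active means activation above the mean over all tested compounds plus 3 SD, cut at about 0.9% in these data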;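 further: 0% = DMSO-only wells and 100% = 3 µM delta7-dafachronic acid wells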
# hcDAF12 agonist: activators of H. contortus DAF-12 nuclear receptor; HEK293 hcDAF-12 lit1-tk-luc reporter, luminescence; 0% DMSO, 100% Δ7-dafachronic acid; activation, % at 6.8 µM; actives 1.4% (n = 370,000);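 active means activation above the mean of all tested compounds plus 3 SD, cut at about 5.5% in these data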;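 further: 100% = response to 3 µM Δ7-dafachronic acid high control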
# * = called active by the depositor; . = no result given. An excerpt weighted towards active compounds, which were near 4.1% of everything screened.
SMILES,DAX1 inh-1,hgDAF-12 ag,DAX1 inh-2,ssDAF12 agonist,hcDAF12 agonist
CC(C)(C)NC(=O)C(c1cccnc1)N(C(=O)c1cnc[nH]1)c1ccc(C(C)(C)C)cc1 (stereo unspecified),.,1,.,-1,-2
CC1(C(=O)NCc2ccccc2)CSCC(=O)N1C1CCN(Cc2ccccc2)CC1 (stereo unspecified),.,2,1,0,-2
CCCCOc1ccc(-c2cn3ccccc3n2)cc1[N+](=O)[O-],-1,11*,0,-1,1
COc1ccc(-c2noc(-c3ccoc3C)n2)cc1,7.5*,11*,4.0*,1.7*,5
COc1ccc(-c2c(Cc3ccccc3)nc(NC(=O)c3ccccc3F)n2C)cc1,.,0,0,-1,-1
O=C(O)CCc1ccc(-c2cccs2)n1NC(=O)c1ccc(O)cc1,-2,2,0,-1,0
COCCCNC(=O)C[C@@H]1C(=O)N2CCCC3=C2[C@@]1(C(=O)OC)CCCC3,.,1,1,0,1
COC(=O)[C@]12C[C@H](CC(=O)N3CCOCC3)C(=O)N(Cc3ccco3)C1=C[C@H](COCc1ccccc1)O[C@@H]2C,.,-4,-1,0,2
CCCN1C(=S)c2ccccc2C1c1ccccc1 (stereo unspecified),4.7*,-1,0,1.3*,4
CSCCC(NC(=O)COc1ccccc1)C(=O)N(C)Cc1c(F)cccc1Cl (stereo unspecified),0,-2,-1,0,-2
N#Cc1ccccc1NC(=O)c1cc(=O)c2ccccc2o1,1,11*,1,-2,-1
Cc1cc(OCc2cc(C(=O)N(C)C3CCOC3)no2)cc(C)c1Cl (stereo unspecified),4,11*,1,0,4
Cc1ccc(NC(=O)C2CCN(S(=O)(=O)c3cccnc3)CC2)cc1C,0,-3,-1,-1,-2
Cn1c(C(=O)c2ccccc2[N+](=O)[O-])nc2ccccc21,1,4,-1,0,5.8*
N#CCSc1ccccc1NC(=O)CN1C(=O)C2CC=CCC2C1=O (stereo unspecified),1,5,-5,2.3*,4
Cc1cc(NC(=O)CCC(=O)N(CC(=O)NCC2CCCO2)c2ccc(F)c(Cl)c2)no1 (stereo unspecified),4.2*,-1,0,-1,-2
Cc1c(C)c2ccc(OCC(=O)N3CCC(C(=O)O)CC3)cc2oc1=O,3,0,1,-1,-1
Cc1cnc(NC(=O)c2ccncc2)s1,0,9,2,0,5
O=C(Cn1cnc2ccccc2c1=O)N1CCN(c2ccc(F)cc2)CC1,0,1,0,-1,-2
C#CCN1CC(N2CCN(CCO)CC2)CS1(=O)=O (stereo unspecified),.,-2,-1,-1,-2
O=C(C1CCCN1S(=O)(=O)c1cccs1)N1CCc2ccccc2C1 (stereo unspecified),.,3,-1,-1,-2
COc1cccc(-c2csc(NC3OC(=O)c4c3ccc(OC)c4OC)n2)c1 (stereo unspecified),.,3,0,0,4
COc1cccc(NC(=O)NCCC2=CCCCC2)c1,1,8,1,0,1
CN1CCN(CCCNc2nc3ccccc3c3nc(-c4ccccc4)nn23)CC1,0,1,1,-1,-2
Nc1nc(SCC(=O)Nc2ccc(OCc3ccccc3)cc2)n[nH]1,5.2*,7,0,-1,0
SMILES,DAX1 inh-1,hgDAF-12 ag,DAX1 inh-2,ssDAF12 agonist,hcDAF12 agonist
Cc1ccc(Nc2ccc(N3CCN(c4ccc([N+](=O)[O-])cc4)CC3)nn2)cc1,4.5*,-3,0,-1,-1
N#C/C(=N\Nc1ccccc1)C(=N)N1CCCCC1,2,12*,3,1,3
O=C(COC(=O)C1CCN(/C=C/C(=O)C(F)(F)F)CC1)Nc1cccc(F)c1,1,0,0,0,6.0*
COc1ccc(OCc2cc(C(=O)N3CCN(CC(=O)N(C)C)CC3)no2)c(Cl)c1,1,-1,0,-1,0
COC(=O)/C=C/c1sc2nc(C)cc(C)c2c1N=CN(C)C,.,7,-1,0,5.6*
Cc1oc2c(c1C(=O)NC(Cc1c[nH]c3ccccc13)C(=O)O)CCCC2 (stereo unspecified),0,4,0,0,2
Cc1cc(C(=O)CSc2nc3ccccc3[nH]2)c(C)n1C,1,11*,3.7*,1.1*,6
CC(=O)N/C(=C/c1ccccc1)C(=O)NC(Cc1ccccc1)C(=O)O (stereo unspecified),0,11*,0,-1,-1
O=C(Nc1ccc2c(c1)OCO2)c1cnn2cccnc12,2,10,3,-1,5.7*
COC(=O)CC1C(=O)NCCN1C(=O)CSc1nc2ccccc2s1 (stereo unspecified),1,-1,1,1.2*,4
Cc1ccc(OCc2nnc(SCC(=O)Nc3ccc(S(N)(=O)=O)cc3)n2-c2ccc(Cl)cc2)cc1,.,-3,0,-1,-2
O=C(COC(=O)c1ccc2ccccc2n1)c1ccccc1,0,1,0,1.3*,4
C/C(=N\Nc1nccnc1Cl)c1c(F)c(F)c(F)c(F)c1F,-1,0,1,-2,1
CN(C)c1ccc(C(=O)/C=C/c2ccco2)cc1,-1,13*,2,0.9*,6
O=C(CSc1nc2ccccc2s1)NC(=O)NCc1ccco1,2,2,0,1.4*,5
O=C(CNC(=O)c1ccc(N2C(=O)c3ccccc3C2=O)cc1)OCC(=O)c1ccc(Cl)cc1,-1,-1,0,1.7*,-1
CCCc1cc(C(=O)Nc2cc(OC)ccc2OC)cs1,1,5,1,1.2*,5
Cc1ccc(-c2nnc(CCC(=O)N(C)Cc3nccs3)o2)s1,0,4,0,1.9*,3
COc1ccc(/C=C2\CC3(OC(=O)c4ccco4)CCCN2C3)cc1 (stereo unspecified),.,-3,1,-1,1
C[C@@H]1CN([C@@H](C)CO)C(=O)CCCn2cc(nn2)CO[C@H]1CN(C)C(=O)Nc1ccc(N2CCN(C)CC2)cc1,.,-1,-1,-1,-2
CNS(=O)(=O)c1ccc(CNC[C@H]2O[C@@H](n3ccc(N)nc3=O)[C@H](O)[C@@H]2O)cc1,4.6*,-1,-1,-1,-1
CN(C)c1ccc(/C=N/Nc2cccc(C(=O)O)c2)cc1,-3,12*,1,0,5
Cc1ccc(Cc2nnc3n(-c4ccccc4)nc(C(=O)c4ccccc4)n3c2=O)cc1,7.0*,-2,-1,-1,-1
Cc1c(C(=O)OCC(=O)NC(C)c2ccccc2)oc2ccccc12 (stereo unspecified),1,1,2,1,5.7*
Cc1[nH]c2ccccc2c1/C=N/NC(=O)CCC(=O)Nc1ccccc1,0,-1,0,-1,2
O=C(Nc1ccc2c(c1)OCCO2)c1ccccn1,-5,6,4.4*,0,3
CC(=O)OC12CCCN(C1)/C(=C/c1cccnc1)C2 (stereo unspecified),.,-3,-1,-1,0
OC(c1ccccc1)(c1ccccc1)C1CCN(C(=S)NCCc2ccccc2)CC1,.,0,-1,-1,-2
O=C(Oc1ccc2ccccc2c1Br)N1CCCCCC1,-2,0,3,-1,6.5*
COc1ccc(N(C)C(=O)Cc2c(C(=O)O)[nH]c3ccccc23)cc1,0,1,0,-1,2

# Screening data from PubChem BioAssay.
